The full list was thinned out, with hits kept by preference.
nsP2pro primary: blocks chikungunya virus nsP2 protease peptide cleavage. Q8JUX6. FRET peptide cleavage, nsP2pro, fluorescence 1 h. Potency, µM (doses to about 24.9 µM), for inactives: at the highest dose activity change, negative = inhibition, usual class: inhibitors. 31,000 tested, 1.1% active; calls by dose curve; note: nearly all actives have a fitted effect of over 60% in size
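Enzyme 150 nM, substrate 2.5 uM (both final); Tris-HCl 10 mM pH 8.0 + 0.01% Tween 20; cpd up to 25 uM, 7 pts; 15 min preinc., 1 h RT; fluorescence ex 525/em 598.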
Active calls of the source: *; i = inactive; ! = a repeat was not active; [ ] = remark or other dose. % is set by controls: 0 for no effect and ±100 for the full control effect; potency is the fitted concentration of half-maximal effect.

SMILES	nsP2pro primary
CCCCC(C)(O)CC=C[C@H]1[C@H](O)CC(=O)[C@H]1CCCCCCC(=O)OC (stereo not given in full)	1.4%
C=C1C(=O)O[C@@H]2[C@H]3O[C@]3(C)CC/C=C(\C)CC[C@@H]12	-4.8%
CCN(CC)CCS(=O)(=O)[C@@H]1CCN2C(=O)c3coc(n3)CC(=O)C[C@H](O)/C=C(C)/C=C/CNC(=O)/C=C/[C@@H](C)[C@@H](C(C)C)OC(=O)[C@@H]12	59.9%
Cc1cc2c(s1)Nc1ccccc1N=C2N1CCN(C)CC1	11.1µM*!
C=C(C)C(=O)OC1C(OC(C)=O)/C(C=O)=C\CC/C(CO)=C/C2OC(=O)C(=C)C21 (stereo not given)	1.36µM*
CCCCN(CCCNC(=O)c1ccc(Sc2ccc(Cl)cc2)c(NC(C)=O)c1)c1ccccc1	-24.3%
O=C(COCC(=O)N1CCN(C(c2ccccc2)c2ccccc2)CC1)Nc1ccc(Cl)cc1C(=O)O	-4.1%
COc1ccc(NC(=O)c2c(NC(=O)c3ccncc3)sc3c2CCC(C(C)(C)C)C3)cc1 (stereo not given)	-18.3%
Cc1cc(C)cc(-c2ccc(CN3CCCC(N[S+](C)(=O)[O-])C3)cc2)c1 (stereo not given)	i
O=C(O)CNC(=O)c1c(=O)cc(CCc2ccccc2)n2[nH]cnc12	52.0%
COCc1ncc(C)n1C1CCCN(C(=O)CCCc2ccccc2)C1 (stereo not given)	2.8%
Fc1ccccc1C1=NC(c2ccc(C(F)(F)F)cc2)=Nc2ccccc2N1	-24.8%
CN1CC2(CCN(Cc3ccc(-c4ccc(Cl)cc4)o3)C2)OC1=O (stereo not given)	12.6µM*
CN1C(=O)N(C[C@H](C(=O)NO)[C@@H](CC2CCCC2)C(=O)N2CCCCC2)C(=O)C1(C)C	-3.9%
O=C1c2ccccc2NC(c2ccccc2O)N1Cc1ccccc1 (stereo not given)	-5.1%
Cc1nn(-c2ccc(C(C)(C)C)cc2)c(C)c1[C@@H]1C=C[C@@H](NC(=O)NC(C)C)C1	-7.5%[39.2 µM]
O=S(=O)(Cl)c1ccc(-c2ccccc2)cc1	-10.1%
CCCCCCCCCC(=O)OCCN1CCN(CC/C=C2\c3ccccc3Sc3ccc(C(F)(F)F)cc32)CC1	-7.4%
Cc1c(C(=O)NCC2CCCO2)[nH]c2c1C(=O)CC(c1ccco1)C2 (stereo not given)	-21.6%
Cc1cc(C)cc(NC(=O)c2cnn(-c3ccc(C)c(C)c3)c2C2CCNCC2)c1	-16.0%
CCOc1ccc(NC(=O)c2c(NCc3cccnc3)sc3c2CCC(C)C3)cc1 (stereo not given)	11.2µM*
Cc1cccc(N2CCN(C(=S)Nc3cc(C)ccn3)CC2)c1	3.6%
Cc1cc(C)nc(NC(=S)N2CCN(c3cc(Cl)cc(C(F)(F)F)c3)CC2)c1	-12.3%
CCOC(=O)c1c(Nc2ccccc2)nnc(-c2ccccc2)c1-c1ccccc1	-16.2%
Nc1nc(CC(=O)Nc2ccc(CCNC[C@H](O)c3ccccc3)cc2)cs1	-5.3%
SMILES	nsP2pro primary
COc1ccc2c(c1)[nH]c1c(C)nccc12	-7.4%
OC[C@H]1O[C@@H](OC[C@H]2O[C@@H](O[C@@H]3[C@@H](O)[C@H](O)O[C@H](CO)[C@H]3O)[C@H](O)[C@@H](O[C@@H]3O[C@H](CO)[C@@H](O)[C@H](O)[C@H]3O)[C@@H]2O)[C@H](O)[C@@H](O)[C@@H]1O	-3.3%
O=C1COCC2(CN(c3ccc(C(F)(F)F)cn3)C2)CN1c1ccccc1F	11.2µM*
COc1ccc(COC(=O)C2=C(C)NC(=O)CC2c2cccc(Cl)c2Cl)cc1 (stereo not given)	-10.5%
Cc1nc(CCNC(=O)[C@H]2CCC[C@H](O)C2)nc2c1CCC2	i
O=C(Nc1ccc2ncnc(N3CCCC3)c2c1)c1ccc(Cl)s1	i
N#Cc1ccccc1Nc1ncc(-c2cccc3ccccc23)o1	-60.8%
Cc1ccccc1CSc1ncc(Cl)c(C(=O)NCc2ccccc2)n1	67.2%
CCCCN1CCc2nc(N3CCN(C)CC3)ncc2C1	10µM*
CN(C)C(=O)N1CCN(C2CCNCC2)C(=O)C1	12.6µM*
O=C(c1ccccc1)N(Cc1ccco1)Cc1cccs1	-22.0%
COCCCOc1ccnc(CS(=O)c2nc3ccccc3[nH]2)c1C (stereo not given)	-19.0%
Cc1ccc(S(=O)(=O)Nc2ccccc2C(=O)Nc2nccs2)cc1	i
CC1(C)[C@H](Cc2cc(COc3ccccc3)on2)C[C@@H]1NC1CCC1	i
COc1cc(NS(=O)(=O)c2cccc([N+](=O)[O-])c2)c2ncccc2c1	106.5%
NC(=O)c1cccc2[nH]c(-c3ccc([C@@H]4CCCN4)cc3F)nc12	-8.3%
O=[N+]([O-])c1ccc(/C=C/c2cccc(CO)n2)o1	-16.3%
CC(=O)N1CCC(N2CCC[C@H]2c2nc(-c3ccc(-c4ccncc4)nc3)no2)CC1	i
COc1cccc(CN2C[C@@H](CO)[C@H](NC(=O)C3CCC3)C2)c1	-13.9%
Clc1ccc(-c2csc(NN=C3CCCC3)n2)cc1	27.5%
O=C(Nc1cccc(Cc2ccccc2)c1)c1ccc(-c2cccc([N+](=O)[O-])c2)o1	4.5%
CC1=C(C(=O)O)/C(=C\CO[C@@H]2O[C@H](CO)[C@@H](O)[C@H](O)[C@H]2O)C(OC(=O)/C=C/c2ccc(O)cc2)C1 (stereo not given in full)	14.2%[10 µM]
CCOC(=O)c1[nH]c2c(c1C)C(=S)CC(c1ccco1)C2 (stereo not given)	12.6µM*
CC1CCC(=O)CC(SCC(O)C(=O)O)CCC(=O)O1 (stereo not given)	11.1µM*
Cc1ccc(-c2cc(C(=O)Nc3ccc(S(C)(=O)=O)cc3)c3ccccc3n2)cc1C	i
SMILES	nsP2pro primary
COc1ccc(-c2cc(=S)ss2)cc1	11.1µM*
CCOc1cc(C)c(C(C)C)cc1S(=O)(=O)n1ccnc1CC	-18.9%
Cn1cc(C(=O)Cc2ccccc2)cc1/C=C/C(=O)NO	16.2%
O=C1c2ccccc2NC(c2ccc(-c3ccc(Br)cc3)o2)N1O (stereo not given)	12.6µM*
CC#CC(=O)N1CCCC(C(=O)Nc2ccc(-c3cccc(OC)c3)cc2)C1 (stereo not given)	i
Cc1ccc(S(=O)(=O)Nc2cnccc2C(=O)Nc2nc(-c3ccc(-c4ccccc4)cc3)cs2)cc1	3.2%
COc1cccc(CN2CCC3(CCC3OC)CC2)c1 (stereo not given)	-4.4%
CC(=O)OCC1=C(C(=O)O)N2C(=O)[C@@H](NC(=O)Cc3cccs3)[C@H]2SC1	0.1%
